Laboratory results reported in PubChem BioAssay (NCATS).
Several values for one entry are separate records, joined by “and”; a condition that tells them apart may be missing. Equal values may be shown once. Results filed as inconclusive are left out. A call without a number means that no potency is given here. Activity calls are given as the source filed them. Unless noted, calls come from the whole dose curve.

Legend:
[1] = target: Bile acid receptor (Homo sapiens) (UniProt Q96RI1); assay: qHTS assay for small molecule agonists of farnesoid X receptor signaling (AID 588527); details: HEK293T FXR-UAS-bla, beta-lactamase ratio, 16 h; stronger effect = higher value
Sequence of Bile acid receptor (Homo sapiens) (Q96RI1 whole entry, looked up): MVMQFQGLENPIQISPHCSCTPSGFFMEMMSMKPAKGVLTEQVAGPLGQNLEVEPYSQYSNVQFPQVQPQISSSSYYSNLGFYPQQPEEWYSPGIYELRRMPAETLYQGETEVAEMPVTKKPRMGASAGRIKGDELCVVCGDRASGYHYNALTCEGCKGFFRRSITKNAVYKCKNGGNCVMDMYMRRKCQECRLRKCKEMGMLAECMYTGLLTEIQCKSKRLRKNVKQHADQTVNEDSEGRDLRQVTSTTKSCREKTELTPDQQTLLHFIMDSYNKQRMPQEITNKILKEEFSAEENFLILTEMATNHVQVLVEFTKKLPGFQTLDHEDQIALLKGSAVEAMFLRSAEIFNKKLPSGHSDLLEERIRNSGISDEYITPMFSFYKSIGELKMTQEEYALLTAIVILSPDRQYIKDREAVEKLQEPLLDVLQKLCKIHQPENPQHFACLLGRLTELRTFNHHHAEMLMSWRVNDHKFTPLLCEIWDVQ
Summary of the method: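 FXR-UAS-bla HEK293T cells (10% dialyzed FBS) preincubated 5-7 h at 37 C, then compounds at up to 92 uM for 16 h at 37 C. CCF4 beta-lactamase read-out after 2 h RT. Normalized to chenodeoxycholic acid (100 uM) and DMSO; Hill fit gave EC50 and efficacy.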

[2] = target: Peroxisome proliferator-activated receptor delta (Homo sapiens) (UniProt Q03181); assay: qHTS assay for small molecule agonists of peroxisome proliferator-activated receptor delta signaling (AID 588534)
Sequence of Peroxisome proliferator-activated receptor delta (Homo sapiens) (Q03181 whole entry, looked up): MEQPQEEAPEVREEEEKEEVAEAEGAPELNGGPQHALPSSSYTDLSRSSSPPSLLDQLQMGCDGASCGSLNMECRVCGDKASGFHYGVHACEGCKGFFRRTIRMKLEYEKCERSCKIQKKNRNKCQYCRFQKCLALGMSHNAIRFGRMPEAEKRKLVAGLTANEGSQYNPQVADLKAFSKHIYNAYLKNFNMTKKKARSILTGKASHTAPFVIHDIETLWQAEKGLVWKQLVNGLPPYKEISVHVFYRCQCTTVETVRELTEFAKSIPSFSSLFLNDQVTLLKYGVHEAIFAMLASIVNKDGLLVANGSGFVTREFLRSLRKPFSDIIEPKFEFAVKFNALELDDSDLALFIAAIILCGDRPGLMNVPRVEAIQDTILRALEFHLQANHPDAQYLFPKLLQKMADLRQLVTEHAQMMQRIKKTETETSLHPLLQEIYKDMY
Summary of the method: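 Reporter cells were plated and held 5 hrs at 37 C before compounds were added. After 18 hrs at 37 C, CCF4 dye was loaded for 2 hrs at RT and fluorescence measured.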

[3] = Primary qHTS for Huh7 cytotoxicity: counterscreen for inhibitors of MERS-S pseudotyped particle cell entry (AID 1479147); details: outcome: dose series up to 57.1 µM unless noted
[4] = Primary qHTS for inhibitors of MERS-S pseudo-typed particle cell entry (AID 1479149); details: outcome: dose series up to 57.1 µM unless noted; note: nearly all actives have a fitted effect of over 60% in size; note: potency is the fitted concentration of half-maximal effect
[5] = Primary qHTS for Vero E6 cytotoxicity: counterscreen for inhibitors of SARS-S pseudo-typed particle cell entry (AID 1479150); details: outcome: dose series up to 57.1 µM unless noted
[6] = Cytotoxicity counterscreen for inhibitors of SARS-CoV-2 cell entry (AID 1645845); details: outcome: dose series up to 57.1 µM unless noted; note: nearly all actives have a fitted effect of over 50% in size
Summary of the method: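 48 h compound treatment (after 1 h preincubation), HEK293-ACE2 cells, 37 C/5% CO2; ATP luminescence endpoint; normalized to cell wells and media blanks.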

[7] = Primary qHTS to identify inhibitors of SARS-CoV-2 cell entry (AID 1645846); details: SARS-CoV-2 pseudovirus cell entry assay, luminescence; activity change, negative = inhibition: at 57.1 µM (top of the series) unless noted; note: nearly all actives have a fitted effect of over 45% in size; note: potency is the fitted concentration of half-maximal effect
Summary of the method: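 HEK293 cells stably expressing human ACE2, pre-treated 1 h with compound, then infected with MLV particles pseudotyped with Wuhan-Hu-1 spike (C-terminal 19-aa truncation). Luciferase luminescence after 48 h at 37 °C, normalised to spike PP and bald PP.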

[8] = qHTS Assay for Identifying Gametocytocidal Compounds (AID 743244; active = well fitted curve in the direction sought with a large enough effect; note: potency is the fitted concentration of half-maximal effect); details: P. falciparum 3D7 stage III-V gametocytes, alamarBlue, 72 h
Summary of the method: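 P. falciparum 3D7 stage III–V gametocytes (20,000 cells/well) were exposed to compounds for 72 h at 37 °C, 5% CO2. AlamarBlue was then added for 24 h; decreased resorufin fluorescence (Ex 525/Em 598 nm) indicated loss of viability.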

[9] = VSVG counterscreen qHTS to identify inhibitors of SARS-CoV-2 cell entry (AID 1645847); note: potency is the fitted concentration of half-maximal effect; nearly all actives have a fitted effect of over 65% in size
Summary of the method: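 HEK293-ACE2 cells (Expi293F, human ACE2) pretreated 1 h with compound, then infected with MLV-based VSV-G pseudotyped particles for 48 h at 37 C; luciferase luminescence normalized to VSV-G PP and bald PP wells.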

Structure (SMILES) | activation [1] | outcome [2] | Potency [3] | Potency [4] | Potency [5] | Potency [6] | Potency [7] | Potency [8] | Potency [9]
c1ccc2ccccc2c1 | 2.2% (inactive) and 1.82% (inactive) | inactive | inactive | inactive | inactive | inactive | inactive | – | –
CCCC(CCC)C(=O)OC1C[C@H]2CC[C@@H](C1)[N+]2(C)C (some centres not stated) | – | – | inactive | inactive | inactive | inactive | – | 10 µM (active) | –
C[C@H]1[C@H](OC(=O)CCC(=O)O)O[C@@H]2O[C@@]3(C)CC[C@H]4[C@H](C)CC[C@@H]1[C@@]24OO3 | – | – | inactive | 2.82 µM (active) | inactive | – | 2.24 µM (active) | – | 1.21 µM (active)
